In PubChem BioAssay AID1259343 (VanderVen Lab, College of Veterinary Medicine, Cornell …, 2017):
Among all 6,200 compounds or so, about 2,900 (47%) were called active. Cut-off read from the data, not from the text of the source: active = inhibition above about 50%; inactive = the rest. So high a share suggests a set chosen from earlier hits. Some of the results follow.

test: Mycobacterium tuberculosis growth inhibition, primary screen (AID 1259343); details: inhibition: at 10 µM, stronger effect = higher value; outcome: 10 uM

Structure (SMILES)	inhibition
CNC(=O)NC(=O)CCSC(C)c1nc(-c2ccc(C)c(F)c2)no1 (stereo not drawn)	91.8% (active)
CN(C)c1ccc(C=NNc2ccc(F)cc2F)cc1	14.3% (inactive)
CCCCSc1n[nH]c(=S)s1	-27% (inactive)
COc1ccc(-c2cnc(CN(C)c3ccccc3F)o2)cc1	83.9% (active)
CCc1cc(=O)[nH]c(-n2nc(C)cc2NC(=O)c2cc(OC)c(OC)c(OC)c2)n1	-22.3% (inactive)
CCCC(C)NC(=O)c1cc(Cl)c[nH]1 (stereo not drawn)	10.3% (inactive)
CCOC(=O)C(C)Sc1ncnc2c1nnn2-c1ccc(F)cc1 (stereo not drawn)	60% (active)
Cc1ccc(NC(=O)NC(=O)CN(Cc2ccco2)C2CC2)cc1C	-3.72% (inactive)
Cc1cccc(C2(O)CCN(C(=O)CCc3ccccc3)CC2)c1C	75.2% (active)
CC(NC(=O)c1ccc(Oc2ccccc2)cc1)C1CCCO1 (stereo not drawn)	92.8% (active)
Cc1sc(NC(=O)CC2(CC(=O)O)CCCCC2)c(C#N)c1C	-8.62% (inactive)
CCOC(=O)C1=C(COC(=O)c2ccc([N+](=O)[O-])s2)NC(=O)NC1C (stereo not drawn)	21.7% (inactive)
O=S(=O)(Nc1c(F)cccc1F)c1c(Cl)cccc1Cl	78.8% (active)
CCOc1ccccc1-n1nnc(C(=O)Nc2ccc(C(C)=O)cc2)c1C	70% (active)
Cc1cnc(CNC(=O)C2CC2c2ccc(F)c(F)c2)o1 (stereo not drawn)	-29.9% (inactive)
Cc1ccc(-c2noc(COc3ccc(C(C)C)cc3)n2)cc1	95.7% (active)
CC(=NNC(=O)c1ccoc1C)c1ccc2c(c1)Nc1ccccc1S2	75.1% (active)
CCOc1ccc(C(=O)Nc2cc(-c3cccs3)nn2-c2nc(C)cc(=O)[nH]2)cc1	93.9% (active)
Cc1ccc(CCC2CCN(C(=O)Nc3cccnc3)CC2)cc1	90.4% (active)
CCSc1nnc(SCc2cccc(OC)n2)s1	90.4% (active)
COc1cc(C=Nc2ccc(I)cc2)cc(OC)c1OC	75.7% (active)
Cc1cc(=O)[nH]c(-n2nc(-c3cccs3)cc2N)n1	-45.8% (inactive)
COc1ccc(-c2cc(O)cc3sc(=O)oc23)cc1	69.8% (active)
c1ccc(N2CCC(=NC3=NCCCCC3)N2)cc1	4.7% (inactive)
CCn1c2ccccc2c2cc(Nc3ccnc(NCCCN4CCOCC4)n3)ccc21	53.6% (active)
O=C(Oc1ccc2ccccc2c1)c1cccs1	86.7% (active)

Structure (SMILES)	inhibition
COc1cccc(OCCCOc2cccc(Cl)c2Cl)c1	61.9% (active)
CN=c1scc(C)n1N=C(C)c1cccc(F)c1	15.2% (inactive)
S=C(c1ccc(-c2ccc(Cl)c(Cl)c2)o1)N1CCOCC1	19.5% (inactive)
CN(C)P(=Nc1ccc([N+](=O)[O-])cc1Br)(N(C)C)C(C)(C)C	11% (inactive)
CCN1CCN(c2c(CN(C(=O)Nc3ccc(SC)cc3)C(C)C)c(C)nn2-c2cccc(F)c2)CC1	74.4% (active)
CC(C)CCNC(=O)c1c(O)nc2sccn2c1=O	89.6% (active)
CCOC(=O)c1cnc(SCc2ccc(Cl)cc2)nc1N	89.2% (active)
CCC(=O)Nc1cc(C)nn1-c1nc(C)c(C)c(=O)[nH]1	99.7% (active)
COc1ccc(OCc2cc(C(=O)NC(C)c3csc(C)n3)no2)c(Cl)c1 (stereo not drawn)	36.7% (inactive)
COC(=O)C1CCN(C(=O)COc2ccc3ccccc3c2Br)CC1	-1.48% (inactive)
COc1ccnc(NC2CCC(c3ccccc3)CC2)n1 (stereo not drawn)	68.9% (active)
Brc1cc2c(cc1Cn1nnc(-c3cccs3)n1)OCO2	-19.9% (inactive)
CC1Oc2ccccc2C=C1/C=N\Nc1nc2ccccc2[nH]1 (stereo not drawn)	94.2% (active)
CCCc1cnc(Nc2nc(C(N)Cc3ccc(C(F)(F)F)cc3)cs2)nc1 (stereo not drawn)	50.7% (active)
Cc1cc(C)cc(NC(=O)CSc2nc(=O)n3ccc(C)cc3n2)c1	-10.5% (inactive)
O=C(Cc1cccc(Cl)c1)N1CCOC(COc2ccc(F)cc2)C1 (stereo not drawn)	11.7% (inactive)
Cc1ccc(-c2csc(C=Cc3c(C)noc3C)n2)cc1	43.6% (inactive)
Brc1ccc(NCc2cccs2)cc1	6.27% (inactive)
CCOc1ccc(C2=NCC(CSc3n[nH]c(N)n3)S2)cc1 (stereo not drawn)	19.9% (inactive)
O=S(=O)(/C=C/c1ccccc1)NC12CC3CC(CC(C3)C1)C2	-12.7% (inactive)
O=C(NCC(=O)N1CCCCC1)c1sc2ccccc2c1Cl	70.3% (active)
S=c1[nH]nc(-c2ccc(Br)cc2)o1	80.5% (active)
Cc1cc(NC(=O)c2ccco2)n(-c2nc3c(c(=O)[nH]2)CCC3)n1	101% (active)
Cc1nc(N2CCNC(=O)C2)c2c(CC(C)C)csc2n1	-15.6% (inactive)
O=C(O)CC1SC(=NN=C2c3ccccc3-c3ccccc32)NC1=O (stereo not drawn)	24.2% (inactive)
Fc1ccc(Nc2ccc3ccccc3n2)cc1Cl	22.7% (inactive)

Structure (SMILES)	inhibition
O=c1nc(/C=C/c2cccc3ccccc23)cc(C(F)(F)F)[nH]1	-5.05% (inactive)
COC(=O)C(C)Sc1nc2c(c(=O)n(C)c(=O)n2C)n1CCC(C)C (stereo not drawn)	26.7% (inactive)
CC1CC1C(=O)NCc1ccc(Oc2ccc(F)cc2)cc1 (stereo not drawn)	-11.6% (inactive)
Cc1cc(C)n(C(C)CNS(=O)(=O)c2ccc(Cl)cc2)n1 (stereo not drawn)	inactive
O=C(NCC(F)(F)F)c1cc(-c2ccccc2Cl)n[nH]1	30.1% (inactive)
CC(C)(C)c1ccc(C(=O)Nc2nnc(-c3cccnc3)o2)cc1	97.4% (active)
COc1ccc(S(=O)(=O)NCCC(C)C)cc1	3.91% (inactive)
CCc1nnc(NC(=O)c2ccc(O)c(Cl)c2)s1	81.3% (active)
O=S(Cc1cccc(C(F)(F)F)c1)Cc1ccc(Cl)cc1Cl (stereo not drawn)	42.1% (inactive)
O=C(NCC1CCCCO1)c1coc(COc2cccc(C(F)(F)F)c2)n1 (stereo not drawn)	0.47% (inactive)
COC(=O)CCc1c(C)nn(-c2nc(C)c(C)c(=O)[nH]2)c1C	101% (active)
Cc1ccc(C(O)c2ncc(-c3cccc(F)c3)[nH]2)cc1 (stereo not drawn)	11.8% (inactive)
COC(=O)C[C@H]1C2(C)CC34OC5(C)O[C@@]6([C@H](OC)C(OC(=O)C(C)C)[C@]7(C)C(/C(=C(/OC)C(C)C)C(=O)O[C@H]7c7ccoc7)[C@@]6(O5)[C@H](OC)[C@@]3(OC)C2OC(C)=O)[C@]14C (stereo partly drawn)	37.5% (inactive)
O=C(CCCc1cccs1)N1CCN(c2ccccc2O)CC1	13% (inactive)
CC(C)c1cc(C(=O)NC2CCN(c3cccc(F)c3)CC2)n[nH]1	41.4% (inactive)
O=S(=O)(Nc1ccc(F)cc1F)c1ccccc1Cl	82.3% (active)
Cc1ccc(CNC(=O)c2ccc(Br)o2)cc1F	16.3% (inactive)
Cc1cc(=O)[nH]c(SCc2cc(-c3ccco3)on2)c1C#N	20.5% (inactive)
CC(C)c1ccc(NC(=O)c2ccc(S(N)(=O)=O)cc2)cc1	2.35% (inactive)
N#Cc1ncn(CC(=O)Nc2ccc(OC(F)F)c(Cl)c2)n1	73.2% (active)
CCCCNC(=O)CSc1nnc(-c2ccc(OCC)cc2)o1	81.2% (active)
CC1CCN(S(=O)(=O)NCCc2ccccc2F)CC1	82.6% (active)
O=S(=O)(c1cc(Br)ccc1Br)N1CCC1c1ccccc1 (stereo not drawn)	77.1% (active)
O=c1[nH]c(NCCO)nc2c1C1(CCCC1)Cc1ccccc1-2	3.77% (inactive)
c1ccc2c(OCCCCCn3ccnc3)cccc2c1	100% (active)
O=c1oc2c(c(O)c1-c1ccccc1)-c1ccccc1CC2	81% (active)

Structure (SMILES)	inhibition
O=C(CSc1ncc(-c2ccc([N+](=O)[O-])cc2)[nH]1)NC(C(=O)O)(c1ccccc1)c1ccccc1	-11.4% (inactive)
O=C1c2ccccc2NC2(CCCC2)N1CC(F)(F)F	85.2% (active)
O=c1[nH]nc(SCc2ccccc2)c(=S)[nH]1	85.6% (active)
CC(=O)NC(C)C(=O)Nc1cccc(Sc2ccccc2)c1 (stereo not drawn)	62.7% (active)
Cc1ccc(NC(=O)C2CC(=O)N(C3CC3)C2)cc1C(F)(F)F (stereo not drawn)	63.6% (active)
CN(Cc1nc2ccccc2c(=O)[nH]1)C(=O)c1cccc(Cl)c1Cl	44.4% (inactive)
CC1CCN(C(=O)CSc2nnc(C(C)Oc3ccc(F)cc3)o2)CC1 (stereo not drawn)	-37.3% (inactive)
CC(C)(C)c1ccc2c(c1)OCC(C(=O)Nc1nc(-c3ccncc3)cs1)O2 (stereo not drawn)	84.6% (active)
Cc1sc2nc(CSc3ccc(Br)cc3)nc(-n3ccnc3)c2c1C	-19.2% (inactive)
CCCc1ccc(CN2CCN(Cc3cccc(F)c3)CC2)o1	45.4% (inactive)
S=c1nc[nH]c2nc[nH]c12	49.3% (inactive)
NC(=O)c1csc(CNc2ccc(F)cc2)c1	68.7% (active)
NC(=O)c1cc(Cl)ccc1OCc1ccccc1Br	1.54% (inactive)
CN(Cc1cccc(C(=O)Nc2cn(C)nn2)c1)CC1Cc2ccccc2O1 (stereo not drawn)	86.5% (active)
O=C(NS(=O)(=O)Cc1ccccc1)c1sccc1C1CC1	10.6% (inactive)
CCCCOC(=O)c1ccc(N/C=C(\C#N)c2nc(C3CC3)cs2)cc1	79.1% (active)
CCCc1cc(=O)[nH]c(-n2nc(C)cc2NC(=O)c2ccc(F)cc2)n1	101% (active)
CC(C)(C)n1cccc(/C=N\NC(N)=S)c1=S	-2.91% (inactive)
c1csc(-c2noc(CN3CCCN(c4nc5ccccc5s4)CC3)n2)c1	91.6% (active)
CC1(C)C2(Cl)C(Cl)C(Cl)C(Cl)(C(Cl)Cl)C1(Cl)C2Cl (stereo not drawn)	65.2% (active)
COc1cccc(-c2cc(CC(=O)NC3CCCC3)no2)c1	19.6% (inactive)
O=c1nc(SCc2ccc(C(F)(F)F)cc2)nc2ccccn12	-29.6% (inactive)
COc1ccc(C=Nn2c(-c3ccc(Cl)cc3)csc2=N)cc1	60.1% (active)
FC(F)(F)COCCCn1nnc(-c2ccsc2)n1	79.5% (active)
CC(=NNC(N)=S)C(C)=NNC(N)=S	54.6% (active)
